Hits are enriched below; roughly 0.5% of the tested compounds scored in any of these assays.
E coli growth-1 – E. coli growth inhibition, primary screen, OD600. Escherichia coli growth, 23 h; active compounds read low. OD600 absorbance (concentration not given with the values). 330,000 tested, 0.21% active;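 active = OD600 absorbance below the run mean of sample wells minus 3.6 SD, in any replicate, cut at about 0.56 in these data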
phage Ecoli inh – growth loss of phage-infected E. coli, primary screen, RecBCD inhibitor project, absorbance, with phage, HTS; inhibition, % at 11.9 µM; 360,000 tested, 0.26% active; AID 651602, 2012; in the data active = inhibition above about 11%
AddAB inh – growth inhibition of E. coli expressing H. pylori AddAB, primary screen, AddAB inhibitor project, absorbance; AID 435030, 2010; inhibition, % at 11.9 µM; 330,000 tested, 0.29% active; in the data active = inhibition above about 12%
Tat export inh – E. coli Tat export inhibitors, primary screen, MC4100, TorA-mCherry reporter, fluorescence, single point | 340,000 tested, 0.036% active | inhibition, % at 10 µM | AID 488895, 2010;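 active = mean replicate inhibition at least 50% and at least half of replicates individually reaching 50%; inconclusive = only one of the two criteria met; inactive = neither criterion met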;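 note: exported cargo escapes ClpAP degradation while cytoplasmic cargo is degraded and loses fluorescence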
E coli growth-2 – E. coli V3065 growth inhibition, primary screen, counter-screen for AddAB inhibitor project, absorbance, OD600; 18 h; inhibition, % at 11.9 µM; 330,000 tested, 0.27% active; AID 449728, 2010;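 active = inhibition above the campaign's mean inhibition across all tested compounds plus 3 SD, cut at about 9.9% in these data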;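 note: uninfected addAB+ strain grown without phage in ampicillin broth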
Numbers stand for hits.

`CO[C@@]12[C@@H]3N[C@@H]3CN1C1=C(C(=O)C(N)=C(C)C1=O)[C@@H]2COC(N)=O` gave phage Ecoli inh inactive and Tat export inh 67.
For CC[C@@H](C)[C@@H]1CN([C@@H](CN2CCC[C@H]2CN2C(N)=NC[C@H]2CC(C)C)C(C)C)C(=N)N1CCc1ccc(Cl)c(Cl)c1 the results were E coli growth-1 0.13, phage Ecoli inh inactive, AddAB inh inactive, Tat export inh inactive and E coli growth-2 inactive.
Screening O=C(NNC(=S)NC(=O)c1ccccc1)c1ccc([N+](=O)[O-])cc1 returned E coli growth-1 inactive, phage Ecoli inh inactive, AddAB inh inactive, Tat export inh inactive and E coli growth-2 inactive.
For CC(C)(C)c1ccc(C(=O)NCC(=O)NN=Cc2ccccc2OCC(=O)O)cc1 the results were E coli growth-1 inactive.
For Cc1ccc(S(=O)(=O)N2C(c3cccc(C)c3)CC=C(C(=O)O)C2c2cccc(Cl)c2)cc1 (configuration not stated) the results were E coli growth-1 inactive.
Screening Oc1c(Br)cc(Br)cc1CNc1cccc2cccnc12 returned E coli growth-1 inactive, phage Ecoli inh inactive, AddAB inh inactive, Tat export inh inactive and E coli growth-2 inactive.
`CCCC(CN1CCCC1CN1C(N)=NCC1Cc1ccccc1)N1CC(C(C)CC)N(CCc2ccc(Cl)c(Cl)c2)C1=N` (configuration not stated) gave E coli growth-1 0.34.
CCCCCCCCCCCCCCCC[N+](C)(C)CC was read as E coli growth-1 0.061, phage Ecoli inh inactive, AddAB inh inactive, Tat export inh inactive and E coli growth-2 inactive.
`CCCCCOc1ccc(Br)cc1CSC(=N)N` gave E coli growth-1 0.48, phage Ecoli inh inactive and Tat export inh inactive.
Screening CC(CC(=O)Nc1ccccn1)=NNC(=O)c1ccccc1 returned E coli growth-1 inactive.
`CO/N=C(/C(=O)N[C@@H]1C(=O)N2C(C(=O)O)=CCS[C@H]12)c1cnc(N)s1` gave AddAB inh 100 and E coli growth-2 100.
CC(CO)NC(=O)c1ccc2c3n(nc2c1)-c1ccccc1CO3 (configuration not stated) was read as E coli growth-1 inactive.
CC(C)C(CN1CCCC1CN1C(N)=NCC1Cc1ccccc1)N1CC(Cc2ccccc2)N(CCc2ccc(Cl)c(Cl)c2)C1=N (configuration not stated) was read as E coli growth-1 0.0465.
`Clc1ccc2c(c1)C(N1CCNCC1)Cc1ccccc1S2` (configuration not stated) gave E coli growth-1 0.55, AddAB inh inactive, Tat export inh inactive and E coli growth-2 inactive.
Screening CSc1cccc(NC(=O)CCNC(=O)c2ccco2)c1 returned E coli growth-1 inactive, phage Ecoli inh inactive, AddAB inh inactive, Tat export inh inactive and E coli growth-2 inactive.
`CC1(CC(=O)NN=Cc2ccc(-c3ccc(C(=O)O)cc3)o2)OCCO1` gave E coli growth-1 inactive.
O=C(C(=CO)N=Nc1ccccc1Cl)c1ccccc1 was read as E coli growth-1 inactive.
For CC(C)CC(CO)N1CCN(Cc2ccc([N+](=O)[O-])cc2)CCC1=O (configuration not stated) the results were E coli growth-1 inactive.
`S=C(NCc1ccco1)Nc1ccc(Cl)c(Cl)c1` gave E coli growth-1 0.47, phage Ecoli inh inactive, AddAB inh inactive, Tat export inh inactive and E coli growth-2 inactive.
Screening C#CCOCCOCCOCCNc1nc(N2CCN(C(=O)C(Cc3ccc(O)cc3)n3cc(C(N)C(C)CC)nn3)CC2)nc(N2CCN(C(=O)C(C(C)CC)n3cc(C(N)CC(C)C)nn3)CC2)n1 (configuration not stated) returned E coli growth-1 inactive.
Screening COc1ccc(CNC(=O)c2ccc(C)o2)cc1 returned E coli growth-1 inactive, phage Ecoli inh inactive, AddAB inh inactive, Tat export inh inactive and E coli growth-2 10.
For CNCC(Cc1ccccc1)NCC(Cc1cccc2ccccc12)NCCc1ccc(C)cc1 (configuration not stated) the results were E coli growth-1 0.048.
Screening C(=Nc1nccs1)c1cccnc1 returned E coli growth-1 inactive.
Screening Clc1ccc2[nH]c3c(c2c1)CCc1cn[nH]c1-3 returned E coli growth-1 0.56, phage Ecoli inh inactive, AddAB inh inactive, Tat export inh inactive and E coli growth-2 inactive.
`Cc1ccsc1C=NNc1nc2ccccc2[nH]1` gave E coli growth-1 inactive.
For CN(C)S(=O)(=O)c1ccc(NC(=O)c2ccc(Br)o2)cc1 the results were E coli growth-1 inactive, AddAB inh inactive, Tat export inh inactive and E coli growth-2 9.8.
For Cc1cc(=O)[nH]c(SCC(=O)Nc2ccc(Br)cc2)c1C#N the results were E coli growth-1 0.514, phage Ecoli inh inactive, AddAB inh inactive, Tat export inh inactive and E coli growth-2 inactive.
For Nc1c(Cl)ncnc1N/N=C/c1ccnc2ccccc12 the results were phage Ecoli inh inactive, AddAB inh inactive, Tat export inh inactive and E coli growth-2 inactive.
`CCn1cc(C(=O)O)c(=O)c2cc(Br)ccc21` gave E coli growth-1 0.56, phage Ecoli inh inactive, AddAB inh inactive, Tat export inh inactive and E coli growth-2 inactive.
`O=C(Nc1cccc(Cl)c1)Nc1ccc2c(c1)OCO2` gave E coli growth-1 0.53, phage Ecoli inh inactive, AddAB inh inactive, Tat export inh inactive and E coli growth-2 inactive.
CN(N=Cc1cccc(Br)c1)C1=NS(=O)(=O)c2ccccc21 was read as E coli growth-1 inactive.
For CCOc1cccc(C=NNc2ccc(S(=O)(=O)N(CC)CC)cn2)c1O the results were E coli growth-1 inactive.
O=C1CC(c2ccc(S(=O)(=O)NCc3ccncc3)cc2)CN1 (configuration not stated) was read as E coli growth-1 inactive, phage Ecoli inh 13, AddAB inh inactive, Tat export inh inactive and E coli growth-2 inactive.
O=C(Nc1cccnc1)Nc1ccc(F)c(Cl)c1 was read as E coli growth-1 0.54, phage Ecoli inh inactive, AddAB inh inactive, Tat export inh inactive and E coli growth-2 inactive.
C=Cc1ncc(OC)c2c1[nH]c1ccccc12 was read as E coli growth-1 0.49, AddAB inh inactive, Tat export inh inactive and E coli growth-2 inactive.
For O=S1(=O)CCC(NC(=S)SCCOc2ccccc2)C1 (configuration not stated) the results were E coli growth-1 0.49, phage Ecoli inh inactive, AddAB inh inactive, Tat export inh inactive and E coli growth-2 inactive.
For C=C1c2cccc(O)c2C(=O)C2C(=O)[C@]3(O)C(=O)C(C(N)=O)C(=O)C(N(C)C)C3C(O)C12 (some centres not stated) the results were E coli growth-1 0.067.
Screening COc1ccc(C=NNC(=O)c2ccc(Br)cc2)cc1Cn1cc(Cl)cn1 returned E coli growth-1 inactive.
